The whole screen tested about 360,000 compounds, of which about 3,700 (1%) were called active. The entries come from a sample that favours actives as a whole. A number with no mark means an inactive call. Rule as the data show it: active = activation above about 30%; inactive = the rest.

Sequence of D(1A) dopamine receptor (Homo sapiens) (P21728 whole entry, looked up): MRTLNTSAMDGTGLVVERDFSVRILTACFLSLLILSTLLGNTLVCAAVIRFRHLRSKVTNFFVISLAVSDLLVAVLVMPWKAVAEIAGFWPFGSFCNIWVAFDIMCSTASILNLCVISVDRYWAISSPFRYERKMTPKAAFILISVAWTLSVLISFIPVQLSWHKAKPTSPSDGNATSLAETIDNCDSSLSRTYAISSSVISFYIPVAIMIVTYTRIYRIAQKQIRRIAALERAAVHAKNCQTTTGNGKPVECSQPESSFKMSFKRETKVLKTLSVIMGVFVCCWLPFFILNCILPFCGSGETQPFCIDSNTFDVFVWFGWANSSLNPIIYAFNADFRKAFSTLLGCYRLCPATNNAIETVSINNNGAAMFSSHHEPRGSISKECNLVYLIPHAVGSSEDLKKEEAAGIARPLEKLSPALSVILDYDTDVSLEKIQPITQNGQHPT

The assay has as its target D(1A) dopamine receptor (Homo sapiens) (UniProt P21728). The experiment in a line: Allosteric Agonists of the Human D1 Dopamine Receptor: qHTS. Also: 0% is about no effect. The following applies: HEK293 T-REx D1 cells, calcium flux, agonist mode; at 2 µM; hits give high values. In short, it runs like this:
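Tetracycline-induced HEK293 TREx D1 cells, force-coupled to calcium signalling, were dye-loaded with a no-wash calcium kit. Compound was pin-added after a 10 s baseline. Fluorescence was read kinetically at 1 cycle/s for 180 s, with calcium rises flagged as agonism.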
(qHTS replaces the single test concentration by a dilution series.)
For `CCCCCCc1cc2cc(-c3nnc(-c4ccccc4)o3)c(=O)oc2cc1O`, the activation was 297% (active).

Regarding `Cc1ccc(OCC(=O)Nc2ccc(OCc3cc(=O)n4c(C)csc4n3)cc2)cc1C`, the activation was 5.64%.

Take `Cc1cc(C(=O)NC2CCN(Cc3ccccc3)CC2)n[nH]1`: the activation is 1.69%.

For the molecule `Cc1cc(C)cc(NC(=O)N(C)Cc2ccccc2)c1`, the activation was 2.04%.

`CCc1c(C)sc(NC(=O)c2cccs2)c1C(N)=O`: the activation is 0.933%.

Regarding `CN1CCN(CCCNC(=O)c2ccc(/C=C3\Oc4ccccc4N(Cc4ccc(Cl)cc4)C3=O)cc2)CC1`, the activation was 87.5% (active).

As for `COc1ccc(CC(=O)Nc2nnc3n2CCS3)cc1OC`, the activation was 1.78%.

For the molecule `Cc1noc2ncnc(NCc3ccccc3Cl)c12`, the activation is 21.4%.

As for `COCCN(Cc1ccccc1)C(=O)Cc1ccc(S(=O)(=O)N2CCOCC2)s1`, the activation was 134% (active).

Consider `Cc1ccc(NC(=O)C(C)c2cccc(C(=O)c3ccccc3)c2)cc1` (configuration not stated), for which the activation is 18.8%.

`Cc1[nH]c2ccccc2c1C(c1ccccc1)c1cccs1` (configuration not stated): the activation was 0.783%.

As for `CCc1ccccc1N1C(=O)CN(S(=O)(=O)CC)CC1(C)C(=O)NC1CCCCC1` (configuration not stated), the activation was 0.155%.

For the molecule `CC(C)Cc1cc(C(=O)Nc2cc(Br)ccc2O)no1`, the activation is -1.17%.

In the case of `Cc1ccc(-c2cc(N)n(Cc3cccc(Cl)c3)n2)cc1`, the activation was -0.135%.

Take `Cc1cccc(NC(=O)Cn2c(=O)n(Cc3ccccc3)c(=O)c3c(C)c(C)sc32)c1`: the activation was 1.32%.

In the case of `O=C(NCCc1ccccc1)c1ccc2c(c1)N(Cc1ccccc1)C(=O)c1ccccc1S2(=O)=O`, the activation was 5.9%.

Turning to `O=S(=O)(c1ccc2c(c1)OCCO2)N1CCN(S(=O)(=O)c2cc(F)ccc2F)CC1`, the activation was 6.6%.

In the case of `COc1ccc(-c2nc3ccccc3s2)cc1NC(=O)COc1ccccc1C`, the activation was -0.142%.

With `COc1ccc(/C=C(/NC(=O)c2ccco2)C(=O)Nc2ccc(C(C)=O)cc2)cc1`, the activation was -0.901%.

`CC1CN(C(=O)CN2C(=O)NC(C)(c3ccccc3)C2=O)CC(C)O1` (configuration not stated): the activation is 0.601%.

`COC(=O)CC1=NN(c2nc(C)cc(C)n2)C(=O)C1`: the activation was 13.3%.

Take `N#Cc1nc(Nc2cccc(Cl)c2)nc(NC2CCCC2)n1`: the activation is 4.33%.

Consider `CCOc1cccc(C(=O)Nc2nnc(S(=O)(=O)N(C)c3ccc(C)cc3)s2)c1`, for which the activation was -0.514%.

As for `Cc1cc(C)c2nc3nc(C)cc(C)c3c(N)c2c1`, the activation is 31% (active).

For `Cc1ccc(Cl)cc1NC(=O)C(C)n1nnc2sc(-c3ccccc3)cc2c1=O` (configuration not stated), the activation is -0.45%.

With `Cc1ccc(Cn2ncc3c4sc(C)cc4n(C)c3c2=O)c(C)c1`, the activation was 3.45%.

On to `COC(=O)CNS(=O)(=O)c1ccc(Cc2ccc(S(=O)(=O)NCC(=O)OC)cc2)cc1`, for which the activation is 2.26%.

In the case of `CCCn1c2ccccc2c2cnn(CC(=O)N(CC)c3cc(C)ccc3C)c(=O)c21`, the activation was 3.04%.

`Cc1ccc(C)n1-c1nnc(N2CCC(C(=O)NCc3ccc(F)cc3)CC2)s1`: the activation was 2.04%.

Turning to `CC(=O)Nc1cc(C(=O)NCc2ccc(F)cc2)ccc1Sc1ccc(F)cc1`, the activation was -2.57%.

Take `COc1ccccc1CNC(=O)c1ccc(CS(=O)(=O)c2ccccc2)o1`: the activation was 30.2% (active).

On to `CCOC(=O)c1c(C)[nH]c(CCC(=O)NCCCN2CCN(c3cc(C)ccc3C)CC2)c1C`, for which the activation was 22.5%.

Consider `CCc1ccc(Nc2nn3c(=O)c4cc5c(cc4nc3s2)OCO5)cc1`, for which the activation was 0.763%.

Turning to `CCOC(=O)/C(C#N)=C/c1ccc(N2CCN(Cc3ccccc3)CC2)cc1`, the activation is 46.5% (active).

For the molecule `O=C(CCS(=O)(=O)c1ccccc1)N(Cc1cccnc1)c1nc2c(F)cccc2s1`, the activation is 7.8%.

Turning to `CSC1=NCCN1C(=O)Cc1cccc2ccccc12`, the activation was 1.65%.

Consider `N#C/C(=C/c1ccc(N2CCCCC2)o1)C(=O)NCCc1c[nH]c2ccccc12`, for which the activation was 78.8% (active).

Take `O=C(Cn1nc(Cc2cccnc2)c2ccccc2c1=O)NCC1COc2ccccc2O1` (configuration not stated): the activation was 0.536%.

Take `CC(C)/C=N/NC(=O)c1cc(Br)ccc1O`: the activation was 32.1% (active).

Regarding `O=C(NCCc1c[nH]c2ccccc12)C1CCN(Cc2ccc(Br)cc2)CC1`, the activation was 35.5% (active).

In the case of `Fc1ccccc1CCNc1nnnn1-c1ccccc1`, the activation is 5.56%.

For `O=C(CCOc1ccccc1)N(Cc1cccnc1)c1nc2ccc(Cl)cc2s1`, the activation was 2.39%.

On to `Fc1cccc(-n2ncc3c2ncn2nc(-c4ccccc4Cl)nc32)c1`, for which the activation is -0.538%.

With `O=C(c1ccc2c(c1)N(Cc1ccccc1)C(=O)c1ccccc1S2(=O)=O)N1CCCC1`, the activation was 0.455%.

For the molecule `O=C(/C=C(O)/C=C/c1ccc(O)cc1)/C=C/c1ccc(O)cc1`, the activation was 432% (active).

For `Cc1cc(C)cc(NS(=O)(=O)c2ccc(-c3cc(C)no3)s2)c1`, the activation is 1.79%.

`Cc1ccccc1NC(=O)Cn1c(=O)n(CC2CCC(C(=O)NCCc3ccccc3)CC2)c(=O)c2ccccc21` (configuration not stated): the activation is 0.988%.

Consider `O=C(Nc1cccc2cccnc12)C(F)(F)F`, for which the activation was 0.559%.

For the molecule `CCCn1c(C)cc(/C=C(\C#N)C(=O)OCC(=O)N(C)c2c(N)n(Cc3ccccc3)c(=O)[nH]c2=O)c1C`, the activation is 1.98%.

Take `CCOc1ccc(CNC(=O)c2cc(=O)[nH]c3ccc(S(=O)(=O)N4CCCCC4)cc23)cc1`: the activation is -3.81%.

Turning to `Cc1ccc2c(=O)oc(N(C)C)nc2c1`, the activation was 1.52%.

On to `COc1ccc(C(=O)C2CCCN(Cc3cccn3-c3ccccn3)C2)c(C)c1` (configuration not stated), for which the activation is 34% (active).

As to `CN1C(=O)c2cccc3c(N)ccc(c23)C1=O`, the activation is 219% (active).

Regarding `Cc1ccc(-n2ncc3c(N4CCC(C(N)=O)CC4)ncnc32)cc1`, the activation is -2.06%.

With `COc1ccc(OCC(O)CN(C)C(=O)C(C)Oc2ccccc2)cc1` (configuration not stated), the activation is 3.18%.

`Cc1ccc(C)c(NC(=O)Cn2ccn(-c3ccc(F)cc3)c(=O)c2=O)c1`: the activation is 10.6%.

In the case of `CCn1c2ccccc2c2nnc(N3CCN(c4cc(C)ccc4C)CC3)nc21`, the activation was -0.584%.
